Results with a measured potency or affinity are listed apart. Inconclusive results are not listed. Active and inactive are the calls of the source.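 Rule for the calls: active = compounds lowering the FRET ratio whose fitted half-maximal concentration is at most twice their top tested dose; inconclusive = flat partial drop between 30 and 70 percent, or bad fit; inactive = the rest.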
molecular target: Voltage-dependent L-type calcium channel subunit alpha-1D (Homo sapiens) (UniProt Q01668); experiment: inhibitors of CaV1.3 ICDI-IQ binding, dose response, cell-based, HEK293, YFP-IQ/CFP-ICDI FRET, cherry-picks (AID 1053205); conditions: HEK293 YFP-IQ/CFP-ICDI FRET ratio, 10 min; series mostly up to 35 µM
Sequence (Q01668 whole entry, looked up): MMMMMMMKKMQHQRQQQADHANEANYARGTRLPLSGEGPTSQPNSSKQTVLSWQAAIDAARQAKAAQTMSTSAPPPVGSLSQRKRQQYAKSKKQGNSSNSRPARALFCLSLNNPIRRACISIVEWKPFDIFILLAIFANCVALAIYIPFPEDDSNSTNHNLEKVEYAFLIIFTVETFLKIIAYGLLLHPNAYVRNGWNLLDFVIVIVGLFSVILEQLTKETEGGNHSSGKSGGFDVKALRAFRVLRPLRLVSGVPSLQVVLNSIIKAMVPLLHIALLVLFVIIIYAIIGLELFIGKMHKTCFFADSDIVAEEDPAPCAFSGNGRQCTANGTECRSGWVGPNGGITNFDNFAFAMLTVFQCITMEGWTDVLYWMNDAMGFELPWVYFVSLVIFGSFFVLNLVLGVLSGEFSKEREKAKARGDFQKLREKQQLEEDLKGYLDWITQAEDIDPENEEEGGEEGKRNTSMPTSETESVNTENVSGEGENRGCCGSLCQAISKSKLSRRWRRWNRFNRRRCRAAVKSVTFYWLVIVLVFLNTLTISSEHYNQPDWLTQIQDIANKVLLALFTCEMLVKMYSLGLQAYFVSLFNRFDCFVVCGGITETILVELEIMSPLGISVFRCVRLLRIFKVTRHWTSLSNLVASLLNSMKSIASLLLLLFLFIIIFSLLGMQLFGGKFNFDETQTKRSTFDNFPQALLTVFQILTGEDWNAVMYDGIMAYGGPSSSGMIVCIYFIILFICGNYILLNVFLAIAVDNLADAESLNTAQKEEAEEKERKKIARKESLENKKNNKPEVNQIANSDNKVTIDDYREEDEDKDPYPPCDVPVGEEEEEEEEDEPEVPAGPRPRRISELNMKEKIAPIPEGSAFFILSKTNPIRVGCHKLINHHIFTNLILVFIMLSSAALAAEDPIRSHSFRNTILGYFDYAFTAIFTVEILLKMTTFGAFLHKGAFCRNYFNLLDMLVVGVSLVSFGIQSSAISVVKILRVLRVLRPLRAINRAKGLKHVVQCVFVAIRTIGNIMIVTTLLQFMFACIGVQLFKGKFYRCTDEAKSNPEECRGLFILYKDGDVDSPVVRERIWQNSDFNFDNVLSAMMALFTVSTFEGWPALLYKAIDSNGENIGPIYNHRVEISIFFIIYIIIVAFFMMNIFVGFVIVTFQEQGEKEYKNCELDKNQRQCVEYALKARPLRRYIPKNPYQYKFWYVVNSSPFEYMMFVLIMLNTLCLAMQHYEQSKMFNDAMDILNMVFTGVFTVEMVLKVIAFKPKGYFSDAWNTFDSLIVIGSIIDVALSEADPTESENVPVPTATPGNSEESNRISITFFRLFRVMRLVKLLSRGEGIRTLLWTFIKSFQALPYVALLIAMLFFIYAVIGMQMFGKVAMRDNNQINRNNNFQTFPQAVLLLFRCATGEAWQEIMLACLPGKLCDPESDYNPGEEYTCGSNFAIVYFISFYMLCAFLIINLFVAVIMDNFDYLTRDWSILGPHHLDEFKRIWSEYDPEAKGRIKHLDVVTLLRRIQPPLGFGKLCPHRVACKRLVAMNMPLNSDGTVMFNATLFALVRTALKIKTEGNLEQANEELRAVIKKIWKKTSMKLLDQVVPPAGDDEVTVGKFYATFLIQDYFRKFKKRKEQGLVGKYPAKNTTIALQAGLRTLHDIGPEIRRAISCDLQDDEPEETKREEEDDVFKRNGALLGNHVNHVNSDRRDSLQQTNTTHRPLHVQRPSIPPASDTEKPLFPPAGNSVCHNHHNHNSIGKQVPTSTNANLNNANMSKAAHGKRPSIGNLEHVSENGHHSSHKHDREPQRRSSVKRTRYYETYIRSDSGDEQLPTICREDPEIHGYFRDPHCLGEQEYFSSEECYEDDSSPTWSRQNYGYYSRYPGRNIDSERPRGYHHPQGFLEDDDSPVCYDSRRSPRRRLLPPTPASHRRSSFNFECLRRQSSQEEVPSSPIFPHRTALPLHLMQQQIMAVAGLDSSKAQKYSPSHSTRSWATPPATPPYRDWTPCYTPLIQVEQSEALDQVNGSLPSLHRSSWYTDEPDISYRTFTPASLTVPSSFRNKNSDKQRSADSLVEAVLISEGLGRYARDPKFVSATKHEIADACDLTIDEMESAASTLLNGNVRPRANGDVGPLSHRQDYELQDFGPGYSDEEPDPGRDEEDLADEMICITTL

SMILES	outcome
CCOC(=O)c1c(C)n(C)c2ccc(OCC(O)CN3CCC(C)CC3)cc12 (centres undefined)	inactive
NC(=O)c1c(NC(=O)Cc2ccccc2)sc2c1CCN(Cc1ccccc1)C2	inactive
O=c1oc2cc(O)ccc2cc1S(=O)(=O)c1ccccc1	inactive
CC/C(C)=N\Nc1nc(-c2cc3cc(OC)ccc3oc2=O)cs1	inactive
CCc1ccccc1S(=O)(=O)Cc1ccc(C(=O)N2CCN(c3ccccc3OC)CC2)o1	inactive
N#CC1=C(N)Oc2cc(N)ccc2C1c1ccc(F)cc1F (centres undefined)	inactive
O=C(NNc1c2ccccc2nc2ccccc12)c1ccc(O)cc1	inactive
N#Cc1ccc(OCC(=O)OCC(=O)N2CCc3ccccc32)cc1	inactive
Cc1ccc2nc3c(cc(C(N)=S)c(=N)n3CCCOC(C)C)c(=O)n2c1	inactive
CCCN1CCN(C(=O)c2ccc(CS(=O)c3ccc(Br)cc3)o2)CC1 (centres undefined)	inactive
CC(=O)Oc1ccc(C(=O)Nc2cc(C)on2)cc1	inactive
O=C(COC(=O)c1cc(S(=O)(=O)N2CCCCC2)ccc1N1CCOCC1)c1ccccc1Cl	inactive
CCc1nnc(NC(=O)c2ccc(-c3ccccc3F)o2)s1	inactive
CCCn1c(=N)c(S(=O)(=O)c2ccccc2)cc2c(=O)n3ccccc3nc21	inactive
Cc1cc(CNC(=O)c2ccc3c(c2)OCO3)c2ccccc2n1	inactive
Cc1oc(/N=C/c2ccc(O)cc2O)c(C#N)c1C	inactive
CCOC1=NN(c2ncc(C(F)(F)F)cc2Cl)C(=O)C1	inactive
N#Cc1c2ccc(OCC(N)=O)cc2n2ccccc12	inactive
Cc1c(C(=O)NCc2ccc(Cl)c(Cl)c2)sc(=O)n1Cc1cccc(F)c1	inactive
